Reference: ChEMBL document CHEMBL3988442, “University of Dundee, Small-Polar-MMV Screening Library” (2021)
The campaign covered roughly 48,000 compounds. About 13,000 (27%) showed an effect of 50% or more. This is one part of the list.

system: Wolbachia pipientis; assay: Anti-Wolbachia Cell-Based Screen; format: functional; parameters: scale not given: in the data most compounds retested in dose-response had high values; settings: 5 µM

Structure (SMILES)	Percent Effect
CCC1=N[C@@]2(CC[C@@H]3CN(S(=O)(=O)CC)C[C@@H]32)C(=O)N1CC	5.096%
CCCC1C=CCN1C(=O)c1cc(COc2ccccc2)[nH]n1 (stereo not drawn)	130%
CN1CCN(C(=O)CCc2cc(Br)cs2)CC1	-6.424%
COCCNc1ncc(-c2onc(C)c2C)c(-c2ccco2)n1	94.53%
O=S(=O)(CCCn1cncn1)Cc1cccc(F)c1	2.155%
CCC[C@H]1CN(C2CCOCC2)C[C@@H]1NC(=O)CCc1cnccn1	-6.675%
CCS(=O)(=O)N1C[C@@H]2CN(Cc3cnn(C)c3)CCO[C@@H]2C1.O=C(O)C(F)(F)F	4.441%
COCCN1C(=O)CC(c2cccnc2)C12CCN(C(=O)C1CC1)CC2.O=C(O)C(F)(F)F (stereo not drawn)	106.6%
CCn1ccc2ccnc(CC3CN(C(=O)c4ccc(F)cc4)C3)c21	128.6%
Cc1ccoc1C(=O)N1CC[C@H]2O[C@@H](C)C[C@H]2C1	-21.6%
Cc1ccc(CN[C@@H]2CO[C@H](CNS(=O)(=O)c3ccccc3)[C@H]2O)cc1	-4.281%
N#CCCN(C(=O)CN1CCCC1C1CCCCC1)c1ccccc1 (stereo not drawn)	-8.996%
O=C(NCc1cccs1)[C@]12COC[C@H]1CN(c1ncccn1)C2.O=C(O)C(F)(F)F	-12.11%
CN(C)CCN(C)C1CCN(C(C(=O)O)c2ccc(F)c(Cl)c2)CC1 (stereo not drawn)	97.08%
CC(C)Cc1cc(NC(=O)c2ccc[nH]2)n(C)n1	5.511%
Cc1cnn(CC2CCCN2CC(=O)Nc2cc(C(C)C)no2)c1 (stereo not drawn)	129.6%
Cc1cc(C)nc(CN(C)C(=O)c2ccccc2C2CCNC2)c1 (stereo not drawn)	-11.76%

Structure (SMILES)	Percent Effect
Cc1nn(C)c(N(C)C)c1CNCc1ccccc1Cn1cncn1	3.483%
Cc1nc(CN2Cc3nccn3CC(CN3CCOCC3)C2)cs1.O=C(O)C(F)(F)F.O=C(O)C(F)(F)F (stereo not drawn)	-3.569%
O=C1CO[C@H]2CN(S(=O)(=O)c3ccccc3)C[C@H]2N1Cc1ccccc1	-0.9845%
O=C(N1CCCC1)N1C[C@H]2CC[C@@]3(N=C(c4ccccc4)NC3=O)[C@H]2C1	-1.269%
COc1ccnc(C(=O)N2CCCC(c3noc(C)n3)C2)c1 (stereo not drawn)	-1.667%
CC1c2ncc(Cn3cncn3)n2CCN1C(=O)[C@H]1CCCO1 (stereo partly drawn)	86.12%
CCCC(=O)NC1CCCN(c2cncc(Br)c2)C1 (stereo not drawn)	2.547%
CCCN1Cc2ccccc2NC(=O)C12CCNC2 (stereo not drawn)	105.5%
CC[C@H](CO)NC(=O)c1coc(COc2cccc(F)c2F)n1	-21.32%
CCSCCNC(=O)c1cnc(-c2ccccc2)nc1O	-4.027%
Cc1nnc2n1CCN(C(=O)COCCOc1ccccc1)C2	6.355%
COc1cccc([C@H]2CN(C(=O)c3noc4c3CCCC4)C[C@@H]2N)c1	-1.914%
Cc1cc(C)n(CC2CCCN2C(=O)c2ccc3[nH]nnc3c2)n1 (stereo not drawn)	-17%
Cc1nnc(NCCc2coc(-c3ccccc3)n2)c(C#N)c1C	-1.856%
CCN(CC)C(=O)CN1CCC2(C=Cc3cc(Cl)c(C)cc3O2)CC1	113.1%
CCN(CC)S(=O)(=O)N1CCc2nc(C3CCNCC3)ncc2C1.Cl	116.7%
